Here are results for 37 compounds from PubChem BioAssay (EPA / NIEHS).

Inconclusive results are not listed. The source made the active and inactive calls. The calls were made as follows: active = hit-call score of the fitted dose curve at least 0.9, where 1 is the maximum; inconclusive = response in the unintended direction; inactive = score below 0.9.

The nature of the assay: ACEA_ER_80hr: ACEA Biosciences xCELLigence Real-Time Cell Analysis on Estrogen Receptor Agonism for Proliferation (AID 2282667). The settings on record: T47D proliferation, impedance (xCELLigence), 80 h. The method, boiled down:
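Estrogen-driven proliferation is captured as electrode impedance in T47D cells 80 h after compound addition. Test articles ran at 8 concentrations, 1:4 dilutions from 100 uM final, in two replicate plates.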
`CC(=O)CCc1ccc(O)cc1`: the call was inactive.
Regarding `C[C@H](CCC(=O)O)[C@H]1CC[C@H]2[C@@H]3CC[C@@H]4C[C@H](O)CC[C@]4(C)[C@H]3CC[C@]12C`, the call was inactive.
For the compound `CCCCCCCCOC(C)=O`, the call was inactive.
A word on the AC50: it is the concentration at which the activity in the assay is half-maximal. In the case of `COc1ccc(N)c(C)c1`, the AC50 is 43.5 µM (active).
As to `Cc1ccc(C(C)(C)O)cc1`, the call was inactive.
On the same count and under the same terms, for `CC1=CC[C@@H](C(C)(C)O)CC1` the value was “inactive”; for `[O-]/[N+](=N\O)c1ccccc1`, “inactive”; for `O=C1CCCCCCCCCCCC(=O)OCCO1`, “inactive”.
On the same count and under the same terms, for `CCCc1ccc(N)cc1` the value was “inactive”.
Same read-out and setting: for `C[N+](C)(C)CCO` the value was “inactive”; for `CCCCCCC(C)O` (configuration not stated), “inactive”; for `CCOC(=O)COC(=O)c1ccccc1C(=O)OCC`, “inactive”.
For `CCCCCCCCCCCCOC(C)=O`, the call was inactive.
For the compound `CCCCOCCOC(=O)c1ccccc1C(=O)OCCOCCCC`, the outcome was inactive.
Same read-out and setting: for `CC(C)N(c1ccccc1)C(C)C` the value was “inactive”; for `CC(=O)CC(C)(C)C1CCCCC1`, “inactive”.
As for `C=CC(C)(CCC=C(C)C)OC(=O)CC` (configuration not stated), the result was inactive.
Consider `OCCN1CCOCC1`, for which the compound was classed as inactive.
On to `N#CCCNCCC#N`, for which the AC50 was 0.274 µM (active).
`CC(C)(C)c1cc(CCC(=O)OCCSCCOC(=O)CCc2cc(C(C)(C)C)c(O)c(C(C)(C)C)c2)cc(C(C)(C)C)c1O`: the compound was classed as inactive.
As to `CCCCCCCCOC(=O)c1ccc(O)cc1`, the AC50 is 0.521 µM (active).
For `CCn1cc(C(=O)O)c(=O)c2ccc(C)nc21`, the call was inactive.
With `CCc1cccc(O)c1`, the call was inactive.
The same measure, in the same setting: for `CC(=O)OC(C)(C)C` the value was “inactive”; for `O=C(O)c1ccc(C(=O)O)c(C(=O)O)c1`, “inactive”; for `CCCCC(CC)COCCO` (configuration not stated), “inactive”.
Consider `NCCCOCCOCCOCCCN`, for which the AC50 is 10.2 µM (active).
For `Cc1ccccc1S`, the result was inactive.
On the same count and under the same terms, for `C[Si]1(C)N[Si](C)(C)N[Si](C)(C)N1` the value was “inactive”; for `CCCCCCCCCCCCN1CCOCC1`, “inactive”.
Turning to `C=C1CC[C@H]2O[C@]2(C)CC[C@@H]2[C@@H]1CC2(C)C`, the call was inactive.
Turning to `CCCCN(CCO)CCO`, the result was inactive.
On the same count and under the same terms, for `C=CC(C)CCCC(C)(C)O` (configuration not stated) the value was “inactive”; for `CCCCCCOc1ccc(O)cc1`, “inactive”; for `CNC(=C[N+](=O)[O-])NCCSCc1ccc(CN(C)C)o1`, “inactive”.
The same measure, in the same setting: for `CCCCCCCCOS(=O)(=O)O` the value was “inactive”; for `O=S1(=O)CC(Cl)(Cl)C(Cl)(Cl)C1`, “inactive”.
